Holding throughout (assay): NCI-60 one-dose screen, 48 h (100 = growth as untreated, 0 = no growth, -100 = all killed)
One assay has as its system SK-MEL-2 melanoma. The settings on record: 10 µM unless noted.
In another assay the test system is EKVX NSCLC. The settings on record: 10 µM unless noted.
In a further assay the test system is SN12C renal. The settings on record: 10 µM unless noted.
The test system of a further assay is ACHN renal. As to conditions: 10 µM unless noted.
The next assay concerns CAKI-1 renal. The settings on record: 10 µM.
A further assay relates to A498 renal. As to conditions: 10 µM unless noted.
In a further assay the test system is CCRF-CEM leukemia. The settings on record: 10 µM unless noted.
The subject of a further assay is MOLT-4 leukemia. The settings on record: 10 µM unless noted.
In another assay the test system is SR leukemia. As to conditions: 10 µM unless noted.
Another assay relates to RPMI-8226 leukemia. The settings on record: 10 µM unless noted.
A further assay deals with OVCAR-8 ovarian. As to conditions: 10 µM unless noted.
The next assay deals with OVCAR-5 ovarian. The settings on record: 10 µM unless noted.
A further assay relates to OVCAR-4 ovarian. As to conditions: 10 µM unless noted.
The subject of the next assay is SK-OV-3 ovarian. As to conditions: 10 µM unless noted.
In the next assay the test system is IGROV1 ovarian. The settings on record: 10 µM unless noted.
For another assay, the system named is OVCAR-3 ovarian. The settings on record: 10 µM unless noted.
Another assay has as its system HS 578T breast. As to conditions: 10 µM unless noted.
The next assay has as its system NCI/ADR-RES ovarian. As to conditions: 10 µM unless noted.
A further assay concerns TK-10 renal. The settings on record: 10 µM unless noted.

Compounds without any hit were thinned out: in the full panel of roughly 83,000, 20% have a hit.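 Negative percent growth values reflect cell death: -40 means 40% of the cells present at the start died, and -100 means all died.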 A number with no mark means an inactive call. The source made the active and inactive calls. Rule for the calls: active = growth percent below 10; inactive = the rest.

In the case of `COCCNC(C(=O)c1ccccc1)c1ccccc1` (stereo not drawn), the growth is 107% with SK-MEL-2 melanoma; 99.2% with EKVX NSCLC; 100% with SN12C renal; 106% in the assay with ACHN renal; 102% in the assay on CAKI-1 renal; 88.4% in the assay on A498 renal. Besides, the growth in the assay on CCRF-CEM leukemia was 101%; in the assay on MOLT-4 leukemia, 98.6%; in the assay on SR leukemia it was 109%; with RPMI-8226 leukemia it was 98.4%; in the assay with OVCAR-8 ovarian, 97.7%; in the assay on OVCAR-5 ovarian, 95.1%. Further, the growth was 105% in the assay on OVCAR-4 ovarian; 101% in the assay on SK-OV-3 ovarian; 102% in the assay with IGROV1 ovarian; 104% in the assay with OVCAR-3 ovarian; 100% with HS 578T breast; 107% in the assay with NCI/ADR-RES ovarian.

Take `COC(=O)/C=C/C(=O)c1cc(C)cc(C)c1O`: the growth is 99.2% in the assay on SK-MEL-2 melanoma; 95.9% in the assay on EKVX NSCLC; 109% with SN12C renal; 96.9% in the assay on TK-10 renal; 105% in the assay on A498 renal; 89.8% in the assay on MOLT-4 leukemia. For the same compound, the growth was 90% in the assay on SR leukemia; 104% in the assay with RPMI-8226 leukemia; 111% with OVCAR-8 ovarian; 98.9% with OVCAR-5 ovarian; 101% in the assay on OVCAR-4 ovarian; 104% with SK-OV-3 ovarian. In addition, the growth is 106% in the assay with IGROV1 ovarian, 102% in the assay on OVCAR-3 ovarian, 112% with HS 578T breast and 99.5% with NCI/ADR-RES ovarian.

Turning to `COc1ccc(-c2c(C#N)cnc(N)c2-c2nc3cc(C)c(C)cc3[nH]2)cc1`, the growth is 41.4% in the assay on SK-MEL-2 melanoma; 63% in the assay on EKVX NSCLC; 80.7% with SN12C renal; 48.6% with TK-10 renal; 53.2% with ACHN renal; 82.9% in the assay on A498 renal. Moreover, the growth is 90.5% in the assay on CCRF-CEM leukemia; 104% with MOLT-4 leukemia; 20.2% in the assay with SR leukemia; 81.3% with RPMI-8226 leukemia; 43.6% in the assay with OVCAR-8 ovarian; 102% in the assay with OVCAR-5 ovarian. Moreover, the growth is 50.7% in the assay with OVCAR-4 ovarian, 36.4% with IGROV1 ovarian, 55.7% in the assay on OVCAR-3 ovarian and 50.2% with NCI/ADR-RES ovarian.

For `Fc1ccc(/C=N/n2c(-c3cc(Cl)cc(Cl)c3Cl)nn(CNc3ccc(Cl)nn3)c2=S)cc1`, the growth is 98.1% in the assay on SK-MEL-2 melanoma; 104% in the assay with EKVX NSCLC; 102% in the assay with SN12C renal; 103% in the assay on TK-10 renal; 104% in the assay on ACHN renal; 105% in the assay on A498 renal. In addition, the growth in the assay with CCRF-CEM leukemia was -70.4% (active); with MOLT-4 leukemia, 75.1%; in the assay with SR leukemia, 79.7%; with RPMI-8226 leukemia, 82.4%; in the assay on OVCAR-8 ovarian, 95.7%; with OVCAR-5 ovarian, 89.9%. Further, the growth is 91.8% with OVCAR-4 ovarian; 90.2% with SK-OV-3 ovarian; 96.3% in the assay on IGROV1 ovarian; 108% in the assay with HS 578T breast; 86.7% with NCI/ADR-RES ovarian.

In the case of `COc1ccc(-c2cc(-c3nnc(SC/C(=N\O)c4ccccc4)n3-c3ccccc3)c3ccccc3n2)cc1`, the growth is 95.2% with SK-MEL-2 melanoma; 103% in the assay on EKVX NSCLC; 105% in the assay on SN12C renal; 123% in the assay with TK-10 renal; 106% in the assay with ACHN renal; 109% in the assay on A498 renal. The growth was 103% in the assay on CCRF-CEM leukemia; 98.4% in the assay with MOLT-4 leukemia; 86.8% with SR leukemia; 97.9% in the assay on RPMI-8226 leukemia; 98.7% in the assay on OVCAR-8 ovarian; 119% in the assay with OVCAR-5 ovarian. Moreover, the growth in the assay on OVCAR-4 ovarian is 113%; with SK-OV-3 ovarian, 79.4%; with IGROV1 ovarian, 105%; in the assay with OVCAR-3 ovarian, 107%; in the assay with HS 578T breast, 98.4%; in the assay on NCI/ADR-RES ovarian it was 104%.

With `COc1cc(-c2nc(N)n(CC(=O)Nc3ccc(/C(C)=N\O)cc3)n2)cc(OC)c1OC`, the growth was 92.1% in the assay with SK-MEL-2 melanoma; 106% in the assay with EKVX NSCLC; 96% in the assay on SN12C renal; 90.9% in the assay on TK-10 renal; 89.8% in the assay with A498 renal; 84.5% in the assay on CCRF-CEM leukemia. For the same compound, the growth in the assay on MOLT-4 leukemia is 91.6%; in the assay with SR leukemia it was 83%; in the assay with RPMI-8226 leukemia, 94.3%; in the assay with OVCAR-8 ovarian, 74.3%; in the assay with OVCAR-5 ovarian it was 114%; in the assay on OVCAR-4 ovarian, 112%. In addition, the growth was 87.9% in the assay on SK-OV-3 ovarian; 96.8% in the assay on IGROV1 ovarian; 106% with OVCAR-3 ovarian; 82.1% in the assay on HS 578T breast; 105% in the assay with NCI/ADR-RES ovarian.

Consider `CN1CCN(CC(=O)N(C)c2ccc(N=C(c3ccccc3)c3c(O)[nH]c4ccc(C#N)cc34)cc2)CC1`, for which the growth is 16.4% in the assay with SK-MEL-2 melanoma; 63.4% with EKVX NSCLC; 26.4% in the assay on SN12C renal; 48.4% in the assay with ACHN renal; 20.2% with CAKI-1 renal; 27% in the assay on A498 renal. For the same compound, the growth with CCRF-CEM leukemia was 15.8%; in the assay with MOLT-4 leukemia, 8.12% (active); with SR leukemia, 0.738% (active); in the assay with RPMI-8226 leukemia it was 57.6%; in the assay on OVCAR-8 ovarian it was 39.1%; in the assay with OVCAR-5 ovarian, 80.1%. For the same compound, the growth with OVCAR-4 ovarian is 48%; in the assay on SK-OV-3 ovarian it was -7.83% (active); with IGROV1 ovarian, 31%; with OVCAR-3 ovarian, 52.2%; in the assay with HS 578T breast it was -2.32% (active); with NCI/ADR-RES ovarian, 106%.

`NS(=O)(=O)c1ccc(Nc2nc(O)c(/C=C3\C=Nc4ccccc43)s2)cc1`: the growth in the assay on SK-MEL-2 melanoma is 103%; in the assay with EKVX NSCLC it was 98.2%; with SN12C renal, 91.1%; with TK-10 renal, 112%; with CCRF-CEM leukemia, 85.6%; in the assay with MOLT-4 leukemia, 95.4%. Moreover, the growth was 99.2% in the assay on SR leukemia; 95% in the assay with RPMI-8226 leukemia; 94.5% in the assay with OVCAR-8 ovarian; 111% in the assay on OVCAR-5 ovarian; 125% in the assay on OVCAR-4 ovarian; 102% with SK-OV-3 ovarian. Also, the growth with IGROV1 ovarian was 92.5%; in the assay with OVCAR-3 ovarian, 102%; with HS 578T breast, 87.5%; in the assay on NCI/ADR-RES ovarian, 101%.

`CCOc1ccc(Cc2nccc3cc(OCC)c(OCC)cc23)cc1OCC`: the growth with SK-MEL-2 melanoma was 80.4%; in the assay on EKVX NSCLC it was 42%; in the assay on SN12C renal, 58.9%; in the assay on TK-10 renal, 68.6%; in the assay on CAKI-1 renal it was 48%; with A498 renal it was 35.5%. Also, the growth was 58.7% in the assay with CCRF-CEM leukemia; 27.2% in the assay on MOLT-4 leukemia; 26.7% in the assay on SR leukemia; 47.3% in the assay with RPMI-8226 leukemia; 69.1% in the assay on OVCAR-8 ovarian; 54.6% in the assay on OVCAR-4 ovarian. Moreover, the growth was 87.2% in the assay with SK-OV-3 ovarian; 16.6% with IGROV1 ovarian; 75% in the assay with OVCAR-3 ovarian; 78.1% with HS 578T breast; 65.3% in the assay with NCI/ADR-RES ovarian.

Source of the values: PubChem BioAssay (NCI).
